# Experimental data as given in PubChem BioAssay AID504915 (The Scripps Research Institute Molecular Screening Center, 2011).
# The other results are listed elsewhere or left out. Values without a mark were called inactive. The source made the active and inactive calls. Rule as the data show it: active = activation above about 17%; inactive = the rest.
# Target: 5-hydroxytryptamine receptor 5A (Homo sapiens) (UniProt P47898)
# Assay: activation of human 5-HT5A receptor – cell-based, luminescence, confirmation (AID 504915);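 also: 0% = cells with vehicle only and 100% = full reference agonist response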
# Settings: HTR5A agonist cell assay, at 9.3 µM, hits give high values
# 5-hydroxytryptamine receptor 5A (Homo sapiens), sequence (P47898 whole entry, looked up): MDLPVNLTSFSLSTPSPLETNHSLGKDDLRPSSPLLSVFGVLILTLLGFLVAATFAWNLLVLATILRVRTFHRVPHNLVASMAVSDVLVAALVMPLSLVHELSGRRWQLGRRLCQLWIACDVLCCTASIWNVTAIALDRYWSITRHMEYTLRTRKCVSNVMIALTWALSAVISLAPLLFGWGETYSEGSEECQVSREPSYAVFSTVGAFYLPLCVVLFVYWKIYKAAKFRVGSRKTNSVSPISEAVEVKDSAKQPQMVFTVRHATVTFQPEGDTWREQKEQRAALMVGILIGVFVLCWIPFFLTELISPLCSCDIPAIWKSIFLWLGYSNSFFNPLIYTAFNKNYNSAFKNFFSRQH
row,SMILES,activation
1,Cc1ccccc1CN1CCN(CC(=O)NCc2ccccn2)C1=O,3.7%
2,CCOC(=O)c1cnc2sccn2c1=O,5.5%
3,CCCN(CCc1ccccc1)C1CCc2c(O)cccc2C1 (centres undefined),37.2% (active)
4,COc1ccc(-c2ocnc2C(=O)Nc2ccc3c(c2)CCC3)cc1,-0.96%
5,c1cc(-c2nn[nH]n2)ccc1CN1CCCCC1,-1.04%
6,COc1cccc(/C=N/NC(=O)c2[nH]nc3c2CCc2ccccc2-3)c1O,-2.75%
7,COC(=O)c1cc(S(=O)(=O)N2CCN(c3cc(C)ccc3C)CC2)c[nH]1,0.19%
8,COc1ccc2[nH]cc(CCN3C(=O)c4ccc(C(=O)O)cc4C3=O)c2c1,-2.36%
9,COc1ccc(/C=C(\C#N)c2c[nH]c3ccccc23)cc1,0.48%
10,O=C(CC(O)(C(F)(F)F)C(F)(F)F)Nc1ccc(Cl)c(Cl)c1,-1.59%
11,O=C(Nc1ccc(C(=O)N2CCOCC2)cc1)Nc1cccc(C(F)(F)F)c1,43.1% (active)
12,CC(=O)COc1ccc2c(-c3ccccc3)cc(=O)oc2c1,4.18%
13,COC(=O)c1cc(C(=O)OCC(=O)Nc2cc(C)on2)cc([N+](=O)[O-])c1,1.23%
14,Cc1c(C(=O)OCC(=O)N2CCCC2=O)oc2ccccc12,3.43%
15,COc1c(Cl)cc(C(=O)Nc2ccc(Cl)cn2)cc1Cl,4.5%
16,COc1ccc(C(=O)O/N=C(\N)Cc2ccc(Cl)cc2Cl)cc1OC,10.9%
17,C/C(=N\NC(=O)CNc1cccc2ccccc12)c1ccc(Br)s1,1.77%
18,CN(c1ccccc1)S(=O)(=O)c1cc(C(=O)N2CCN(c3ncccn3)CC2)ccc1Cl,-3.34%
19,CNc1nnc(-c2ccco2)s1,0.94%
20,Cc1ccc(CCC(=O)Nc2ncc(Cc3cc(Cl)ccc3Cl)s2)o1,29.1% (active)
21,COc1cc2c(-c3ccc4c(c3)OCO4)c(-c3ccsc3)oc(=O)c2cc1OC,-0.88%
22,O=C(c1cccnc1)N(c1cc2sc(=O)oc2c2ccccc12)S(=O)(=O)c1ccccc1,2.35%
23,CC(=O)c1c(C)[nH]c(C(=O)OCC(=O)Nc2c(C)cccc2C)c1C,1.01%
24,CCCOc1ccc(C(=O)C(CCC(CNCC)C(=O)c2ccc(OCCC)cc2)CNCC)cc1 (centres undefined),-4.56%
